HEK293 tox – HEK 293 cell cytotoxicity | HEK 293 viability, ATP luminescence (CellTiter-Glo), 48-72 h | Potency, µM (top dose mostly 115 µM), for inactives: at the highest dose activity change, negative = cytotoxicity, hits mostly inhibitors | actives 6.6% (n = 94,000) | AID 1345083; note: nearly all actives have a fitted effect of over 60% in size
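HEK 293 seeded at 250 cells/well receive compound via pintool. After 48 or 72 hr at 37 degree Celsius, 5% CO2 and 95% humidity, CellTiter-Glo is dispensed and luminescence read following 10 min at room temperature.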
3T3 cytotox – cytotoxic compounds in NIH 3T3 cells | NIH 3T3 viability, CellTiter-Glo ATP luminescence, 48-72 h | Potency, µM (series often up to 96.7 µM), for inactives: at the highest dose activity change, negative = cytotoxicity, most hits filed as inhibitors | actives 4.3% (n = 94,000) | AID 1345082; note: nearly all actives have a fitted effect of over 55% in size
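First NIH 3T3 cells are plated at 400 cells/well; next compound is pinned in; then plates incubate 48 or 72 hr at 37 °C; finally CellTiter-Glo is added and luminescence read after 10 min.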
GPT2 inhibitor – GPT2 alanine aminotransferase inhibition; AID 1671188; actives 0.25% (n = 100,000); Potency, µM (titrated, usually from 57.7 µM), for the others: at the top dose activity change, negative = inhibition, hits mostly inhibitors; Q8TD30; Recombinant GPT2, coupled pyruvate oxidase/HRP Amplex Red fluorescence; note: nearly all actives have a fitted effect of over 60% in size
Target sequence (Q8TD30 whole entry, looked up): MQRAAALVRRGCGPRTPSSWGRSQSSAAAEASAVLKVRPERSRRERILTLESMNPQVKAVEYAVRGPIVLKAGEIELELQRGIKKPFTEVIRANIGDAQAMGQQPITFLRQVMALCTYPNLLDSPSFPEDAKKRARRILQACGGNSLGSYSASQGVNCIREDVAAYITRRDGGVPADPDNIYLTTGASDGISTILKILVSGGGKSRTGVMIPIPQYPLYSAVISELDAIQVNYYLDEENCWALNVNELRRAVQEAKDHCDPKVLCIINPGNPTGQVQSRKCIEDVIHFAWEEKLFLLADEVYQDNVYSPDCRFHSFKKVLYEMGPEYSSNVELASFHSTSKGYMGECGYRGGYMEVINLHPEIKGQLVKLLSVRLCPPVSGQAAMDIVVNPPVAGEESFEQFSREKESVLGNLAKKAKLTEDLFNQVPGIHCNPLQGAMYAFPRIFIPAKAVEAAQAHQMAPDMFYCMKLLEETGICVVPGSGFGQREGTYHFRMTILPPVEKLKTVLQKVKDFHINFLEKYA
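Fluorescence read-out: pyruvate from GPT2 turnover coupled to pyruvate oxidase, HRP and Amplex Red (0.2mM ThPP, 0.2U/mL PO and HRP, 50uM Amplex final). Substrates 250uM a-KG, 2mM L-alanine; enzyme 10ng/uL; 30 min RT.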
hNpr1 antagonist – blocks ANP-stimulated signaling of human Npr1 receptor. Potency, µM (titrated, usually from 46.3 µM), for the others: at the highest dose activity change, negative = inhibition, most hits filed as inhibitors. AID 1347048. P16066. HEK293 hNpr1 GloSensor cGMP, ANP-stimulated luminescence. actives 1.6% (n = 76,000); calls by dose curve; note: nearly all actives have a fitted effect of over 60% in size
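HEK293 cells stably expressing human Npr1 and cGMP GloSensor pGS-40F, loaded 2 h with 2% GloSensor reagent, given compound 30 min at room temperature. Luminescence read before and 20 min after 0.1 nM hNppA.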
FLuc inh – Photinus pyralis luciferase inhibition; P08659; purified P. pyralis luciferase, luminescence, biochemical; Potency, µM (top dose mostly 115 µM), hits mostly inhibitors; actives 2.5% (n = 76,000); note: nearly all actives have a fitted effect of over 65% in size
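FLuc 10nM, D-luciferin 10uM, ATP 10uM, Mg acetate 10mM, Tris acetate pH 7.5, Tween/BSA; cpd qHTS; enzyme added last; CCD luminescence.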
* marks the source's active call; other numbers are inactive results; i = inactive; ? = inconclusive; / = not tested or not shown; [ ] = another dose, or the depositor's remark. This is a sample that favours compounds with a hit; in the whole collection about 10% have one here. Unless noted, calls come from the whole dose curve; as a rule, active = well fitted curve in the direction sought with a large enough effect; inconclusive = small, poorly fitted or top-dose-only effect, or another doubt; inactive = no such curve, though single readings can be large; an effect the other way counts as inactive or inconclusive. % is set by controls: 0 for no effect and ±100 for the full control effect; potency is the fitted concentration of half-maximal effect.

SMILES	HEK293 tox	3T3 cytotox	GPT2 inhibitor	hNpr1 antagonist	FLuc inh
O=C(Cc1ccccc1Cl)N1CCN(C(=O)c2nnn3c2COC(c2ccc(F)cc2)C3)CC1 (centres undefined)	-7.2%	-23.1%	i	-2.5%	i
O=C(CN1C(=O)NC2(CCOCC2)C1=O)Nc1ccc(F)cc1	-1.1%	3.5%	i	21.6%	i
COc1ccc(NC(=O)CCC2CCCN(C(=O)c3ccccc3SC)C2)cc1Cl (centres undefined)	?	?	-13.2%	12.6µM*	?
CC1=C[C@@H](CO)[C@H](C(C)C)C[C@H]1Cc1nnc(-c2cccnc2)o1	?	-29.0%[138 µM]	-11.5%[88.5 µM]	-1.2%[70.6 µM]	i
COc1ccc(CN2CCc3nc(C(=O)Nc4cccnc4)oc3CC2)cc1OC	?	?	-6.6%[88.5 µM]	-16.8%[70.6 µM]	i
N#Cc1ccc(CN2CCCCCNC(=O)[C@@H]3CCC[C@@H]32)cc1	79.4µM*	?	-23.3%	-8.9%	i
COCCNC(=O)c1coc(COc2ccc3c(c2)C(c2ccc(C)cc2)N(C(=O)C2CC2)CC3)n1 (centres undefined)	25.1µM*	?	i	2.0%	i
Cc1ncoc1C(=O)N1CC[C@H](CO)[C@H](N(C)C)C1	4.7%	-0.1%	-0.7%	0.0%	i
c1ccc(OCc2noc(-c3ccc(NCC4CCCCO4)nc3)n2)cc1 (centres undefined)	?	?	4.4%	-20.1%	?
OCC1(CCCc2ccccc2)CCN(Cc2ccc(-n3cccn3)cc2)CC1	?	39.8µM*	2.1%	?	i
O=C(NCc1ccc2c(c1)OCO2)C1CCc2sc(C(=O)N3CCCCCC3)cc2C1 (centres undefined)	?	?	0.3%	22.4µM*	i
CC(C)CN[C@H]1[C@H](O)[C@@H](N2CCC(Cc3ccccc3)CC2)[C@@H]2OC[C@H]1O2	?	?	i	2.9%[70.6 µM]	i
O=C(NCC1CC1)c1nc2cccnc2n(C2CCCC2)c1=O	?	?	-1.3%[88.5 µM]	/	/
Cc1csc(NC(=O)c2nc3c(o2)CCN(Cc2c(C)noc2C)CC3)n1	-25.9%[172 µM]	50.1µM*	-6.6%[88.5 µM]	-1.2%[70.6 µM]	63.1µM*
CCc1ccccc1NC(=O)Nc1cccc(-c2ccc(N3CCOCC3)nn2)c1	?	?	i	-24.8%	1µM*
CCCOCCCNC(=O)c1c(C)noc1-c1cc(OC)cc(OC)c1	?	-23.9%	i	-6.3%	i
CN(Cc1ccc(F)cc1)C1CCCc2ccccc21 (centres undefined)	-10.3%[172 µM]	2.0%[138 µM]	i	1.1%[70.6 µM]	i
CN(C)C(=O)CNC(=O)c1cccc(-c2ccc(C(F)(F)F)cc2)c1	39.8µM*	?	-21.7%	/	/
CC1(O)CCCN(Cc2cc3cc4c(cc3nc2-c2ccc(Cl)cc2)OCO4)C1 (centres undefined)	?	?	0.8%	-2.4%	31.6µM*
Cc1cc(-c2cc3c(cn2)CN(Cc2cccc(F)c2)CCN3)ccn1	70.8µM*	?	-0.5%[88.5 µM]	-24.1%[70.6 µM]	15.8µM*
O=S(=O)(c1ccc(Cl)cc1)c1nnn2c1nc(NCc1ccc(F)cc1)c1ccccc12	?	31.6µM*	-5.4%	/	/
COc1ccc(-c2cc(N3CCCC(NC(=O)c4ccc(Br)o4)C3)n[nH]2)cc1 (centres undefined)	?	?	?	-21.1%	31.6µM*
COCC(=O)N[C@H]1C[C@@H](c2nc(-c3ccc(F)cc3)no2)N(C)C1	-3.9%[172 µM]	-5.4%[174 µM]	i	-2.6%[70.6 µM]	i
CCCS(=O)(=O)N1CCC(Cc2ncc(C)n2Cc2ccc(F)cc2)CC1	-20.0%	-23.9%	-18.7%	0.0%	i
COC(=O)NC1CCN(Cc2cccc(-c3ccccc3OC)c2)CC1	?	-26.7%	4.3%	/	/
O=C(Cc1ccc(F)cc1)N1CCCC2(CNc3ncccc3[S+](=O)([O-])N2)C1 (centres undefined)	-18.5%	-26.6%	/	/	/
Cc1ccncc1-c1c(C)nn2c1N(Cc1cccc(OC(F)(F)F)c1)CCC2	31.6µM*	?	-10.8%[88.5 µM]	?	i

Screening data: PubChem, National Center for Advancing Translational Sciences (NCATS)
